Compound activity from PubChem BioAssay.
LGR2 inh – blocks bursicon-induced cAMP signaling via Drosophila LGR2; AID 720647; HEK293 LGR2, CRE-luciferase, bursicon-stimulated, 4 h; inhibition, % at 9.99 µM; actives 0.35% (n = 380,000);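 active = drop in luminescence signal, shown as inhibition above about 50% in the replicate tests, limit read from the data, passing the limit was not always enough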;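 also: agonist challenge used bursicon conditioned medium at about half maximal strength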
HSF1 inhib – HSF1 inhibition; actives 0.77% (n = 300,000); activity change, negative = inhibition, % at 7.5 µM (by protocol); AID 2098; NIH3T3-HGL HSE-luciferase, MG132-induced, luminescence 8 h; active compounds read low;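 active = more than half of replicate wells show activity change below -50%, luminescence cut by over half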;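 also: luciferase reports HSF-1 transcriptional activity via heat shock element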
TWEAK Fn14 block – TWEAK-Fn14 signaling inhibition; TWEAK-stimulated Fn14 reporter cells, luciferase luminescence, 8 h; inhibition, % at 10 µM; actives 2% (n = 360,000); in the data active = inhibition above about 50%
LMP1 NFkB inh – Epstein-Barr LMP1 NF-kappaB reporter inhibition; actives 0.69% (n = 350,000); inhibition, % at 12.5 µM; LMP1-induced NF-kappaB luciferase reporter cells, luminescence; AID 504558; in the data active = inhibition above about 41%
HSF-1 act – increases HSF-1 driven luciferase reporter signal; NIH3T3-HGL HSF-1 luciferase reporter, MG132, 8 h; 100% = twice DMSO control signal; activation, % at 9 µM; actives 1.7% (n = 300,000);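 active = mean replicate activation of at least 50% with a set share of replicates each reaching 50%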
TROY NFkB inh – inhibitors of TROY-dependent NF-kB signaling; Q293 LMP1-TROYcd NF-kB luciferase reporter, 4 h; inhibition, % at 10 µM; actives 0.98% (n = 360,000);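 active = compounds whose plate-normalised and pattern-corrected inhibition of the luciferase reporter signal at the single screening dose is 50% or more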
Hits are given with their value; n = inactive; u = inconclusive; x = not tested or not shown. This is a sample that favours compounds with a hit; in the whole collection about 3.6% have one here.

SMILES	LGR2 inh	HSF1 inhib	TWEAK Fn14 block	LMP1 NFkB inh	HSF-1 act	TROY NFkB inh
C[C@@H]1CCCCO[C@H](CN(C)C(=O)c2ccccc2)[C@@H](C)CN([C@@H](C)CO)C(=O)c2cc(NC(=O)c3ccncc3)ccc2O1	n	x	x	x	x	x
COc1nc(=O)n(C2C=CC(=O)O2)cc1F (configuration not stated)	n	x	64	n	x	n
Cc1cc(Cl)ccc1OCC(=O)NNC(=O)C1CCN(c2ncnc3sc(C)c(C)c23)CC1	n	x	82	n	x	72
C[C@H]1CN([C@@H](C)CO)S(=O)(=O)c2ccc(C#CC3CC3)cc2O[C@H]1CN(C)Cc1ccccc1F	n	x	x	x	x	x
CCCNC(=O)[C@H]1[C@H](CO)[C@H]2Cn3c(ccc(-c4ccc(OC)cc4)c3=O)[C@H]2N1CCC	n	x	x	x	x	x
O=C(C[C@H]1CC[C@H]2[C@@H](COC[C@H](O)CN2Cc2nccs2)O1)NCc1ccc(-c2ccccc2)cc1	n	x	x	x	x	x
Cc1noc(C)c1NC(=O)N(C)C[C@@H]1Oc2ccc(NC(=O)CCCCCC(=O)Nc3ccccc3N)cc2C(=O)N([C@@H](C)CO)C[C@H]1C	n	x	x	x	x	x
Cc1cc(C(N)=O)c2ccccc2n1	x	n	n	n	n	n
O=C(/C=C/c1ccco1)NC(=S)Nc1cc(-c2nc3ccccc3s2)ccc1Cl	n	x	n	n	x	n
CC(NC(=O)c1ccc(Br)cc1)c1ccc2c(c1)CCCC2 (configuration not stated)	n	n	n	n	n	n
O=C(N/N=C/c1ccccc1F)NC12CC3CC(CC(C3)C1)C2	n	n	n	n	87.0	n
CC(C)CC#Cc1ccc2c(c1)O[C@@H](CN(C)C(=O)Cc1cccnc1)[C@@H](C)CN([C@H](C)CO)S2(=O)=O	n	x	x	x	x	x
C/C(=N\NC(=O)c1ccc(Cl)c(Cl)c1)c1ccccn1	n	n	n	72.7	n	n
O=C1CN(Cc2ccc(F)cc2)C[C@@H]2[C@@H](c3ccc(-c4ccccc4F)cc3)[C@H](CO)N12	n	x	x	x	x	x
O=C(Cn1cc(CNC(=O)C2CCCCC2)nn1)Nc1cc(C(F)(F)F)ccc1Cl	n	x	n	42	x	n
CC(=O)c1ccc(NC(=S)NCc2ccc(Cl)cc2Cl)cc1	n	n	n	n	n	57
c1ccc(CSc2ncnc3c2oc2ccccc23)cc1	x	n	n	n	n	n
Cc1ccc(C(=O)c2ccc(O)cc2)cc1C	x	x	n	n	x	n
Oc1ccc(N=Cc2ccc(OCc3ccccc3)cc2)cc1	n	n	n	n	65	n
C[C@H]1CN([C@@H](C)CO)C(=O)c2cc(Br)cnc2O[C@H]1CN(C)C(=O)Nc1ccc(F)cc1	n	x	x	x	x	x
Clc1ccccc1Nc1nc2ccccc2o1	n	x	n	n	x	n
COc1ccc(/C(N)=N/OC(=O)CSc2ccc(C)cc2)cc1OC	x	n	n	n	57	n
NC(=O)c1c(NC(=O)c2ccc([N+](=O)[O-])o2)sc2c1CCCC2	n	n	n	n	116	n
CC(=O)c1c(C)[nH]c(C(=O)OCC(=O)Nc2cccc(S(=O)(=O)N3CCCC3)c2)c1C	n	n	65.0	n	n	n
CCCN(C)C[C@H]1Oc2ncc(Br)cc2C(=O)N([C@H](C)CO)C[C@H]1C	n	x	x	x	x	x
SMILES	LGR2 inh	HSF1 inhib	TWEAK Fn14 block	LMP1 NFkB inh	HSF-1 act	TROY NFkB inh
C[C@@H]1CN([C@H](C)CO)C(=O)c2cc(NC(=O)Nc3ccc(C(F)(F)F)cc3)ccc2O[C@@H](C)CCCCO[C@H]1CN(C)C(=O)c1ccccc1	n	x	x	x	x	x
CC(=O)c1c(C)[nH]c(C(=O)OCC(=O)Nc2cc(S(=O)(=O)N3CCCC3)ccc2Cl)c1C	n	n	n	n	n	n
COc1cccc2oc3ccc(C#Cc4ccccn4)cc3c(=O)c12	83	n	n	n	61	n
N/C(=N\OC(=O)/C=C/c1ccc(Br)cc1)c1ccccn1	u	n	66.2	n	n	52.1
CSc1nc(-c2ccc(C)cc2)nc(C(Cl)Cl)n1	x	n	n	60.5	n	n
Cc1ccccc1-c1ccc([C@H]2[C@@H](CO)N3CCCCN(S(=O)(=O)c4cn(C)cn4)C[C@@H]23)cc1	n	x	x	x	x	x
O=C(CC(Nc1ccc(F)cc1)C(=O)OCC(=O)c1cccs1)c1ccccc1 (configuration not stated)	n	n	n	n	89	n
O=C(Nc1sc2c(c1C(=O)O)CCCC2)c1cccs1	x	n	n	n	n	n
Cn1c(CCN2CCN(c3ccccn3)CC2)nc2cc(NC(=O)COc3ccc(Cl)cc3)ccc21	n	n	54	n	n	50
COc1ccc(C=CC(=O)c2c(OC)cc(OC)c(OC)c2O)cc1	n	x	67.9	n	x	n
Cc1coc2c1C(=O)C(=O)c1c-2ccc2c(C)cccc12	x	n	n	79	n	n
O=C1N=C(N2CCCC2)S/C1=C\C=C\c1ccccc1	x	-76	77	n	n	72
O=C(c1cnccn1)N1CC[C@@H]2[C@H]1c1cc(-c3cccc(F)c3)ccc1N[C@@H]2CO	n	x	x	x	x	x
Cc1ccc(NC(=O)CSCc2cc(=O)n3cc(C)sc3n2)c(C)c1	n	-59	n	n	n	n
O=C(C[C@@H]1C[C@@H]2c3cc(NC(=O)NC4CCCC4)ccc3O[C@@H]2[C@@H](CO)O1)NCc1ccc(Cl)cc1	n	x	x	x	x	x
COc1cccc(C(=O)COC(=O)C(C)N2C(=O)c3ccccc3C2=O)c1 (configuration not stated)	n	n	n	n	n	n
CC(=O)c1cccc(NC(=O)C2CC(=O)N(Cc3ccccc3)C2)c1 (configuration not stated)	n	n	n	n	n	n
O=C(COc1ccc(Br)cc1)Nc1ccc(-c2nnc(-c3ccco3)o2)cc1	x	n	n	n	51	n
c1ccc(-c2cccc(-c3ccccn3)n2)nc1	n	n	n	53	n	n
COc1cc(C(=S)N2CCOCC2)ccc1OC(=O)c1cc([N+](=O)[O-])cc([N+](=O)[O-])c1	n	n	n	n	n	n
Cc1nc(N2CCC(C)CC2)c2c(C)c(C(=O)Nc3ccc4c(c3)OCCO4)sc2n1	n	n	n	n	n	n
CCC(=O)N(C)C[C@H]1Oc2ncc(-c3ccccc3C)cc2C(=O)N([C@@H](C)CO)C[C@@H]1C	n	x	x	x	x	x
COC(=O)c1ccc2nc(-c3ccc(Cl)cc3)c(Cc3ccc(OC)cc3C)n2c1	n	x	81	x	x	51
Cc1ccc(S(=O)(=O)N(C)C[C@@H]2OCCCC[C@@H](C)Oc3ccc(NS(=O)(=O)c4ccc(Cl)cc4)cc3C(=O)N([C@@H](C)CO)C[C@@H]2C)cc1	n	x	x	x	x	x
CCOc1ccc2nc(NC(=O)Nc3ccccc3)sc2c1	x	n	n	n	73.6	n
Cc1noc(C)c1NC(=O)N(C)C[C@H]1Oc2ccc(NC(=O)Nc3cccc4ccccc34)cc2CC(=O)N([C@H](C)CO)C[C@H]1C	n	x	x	x	x	x
C=CCSc1nnc(-c2ccc(Cl)cc2Cl)o1	n	n	n	n	57	n
COC(=O)N1C(=O)[C@@](c2ccccc2)(C2CCCCC2)N1C(=O)OC	n	n	73.5	n	u	n
CC(C)CCNC1c2ccccc2C(=O)N1Cc1ccccc1 (configuration not stated)	n	n	n	n	54	n
CO[C@@H]1CN(C)C(=O)c2cc(NS(C)(=O)=O)ccc2OC[C@@H](C)N(Cc2ccccc2)C[C@H]1C	n	x	x	x	x	x
